Assay results taken from PubChem BioAssay AID1671202 (University of Kansas High Throughput Screening Laboratory, 2021).
Several values for one entry are separate records, joined by “and”; a condition that tells them apart may be missing. Equal values may be shown once. Among all 190,000 compounds or so, about 6,900 (3.6%) were called active. The list comes from a sample in which actives are over-represented; it also holds similar structures and randomly drawn compounds. A number with no mark means an inactive call. No stated cut-off is given here; in the data, active means inhibition above about 50%; inactive means the rest.

Each molecule was assayed against Huntingtin (Homo sapiens) (UniProt P42858) (assay: mutant huntingtin-calmodulin interaction inhibitors – biochemical, AlphaScreen, primary screen (AID 1671202;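 further: 0% = both proteins with DMSO and 100% = one protein alone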)). Settings: AlphaScreen His-mHTT/GST-CaM binding, luminescence; at 15 µM, stronger effect = higher value.
Huntingtin (Homo sapiens), sequence (P42858 whole entry, looked up, stated change not applied): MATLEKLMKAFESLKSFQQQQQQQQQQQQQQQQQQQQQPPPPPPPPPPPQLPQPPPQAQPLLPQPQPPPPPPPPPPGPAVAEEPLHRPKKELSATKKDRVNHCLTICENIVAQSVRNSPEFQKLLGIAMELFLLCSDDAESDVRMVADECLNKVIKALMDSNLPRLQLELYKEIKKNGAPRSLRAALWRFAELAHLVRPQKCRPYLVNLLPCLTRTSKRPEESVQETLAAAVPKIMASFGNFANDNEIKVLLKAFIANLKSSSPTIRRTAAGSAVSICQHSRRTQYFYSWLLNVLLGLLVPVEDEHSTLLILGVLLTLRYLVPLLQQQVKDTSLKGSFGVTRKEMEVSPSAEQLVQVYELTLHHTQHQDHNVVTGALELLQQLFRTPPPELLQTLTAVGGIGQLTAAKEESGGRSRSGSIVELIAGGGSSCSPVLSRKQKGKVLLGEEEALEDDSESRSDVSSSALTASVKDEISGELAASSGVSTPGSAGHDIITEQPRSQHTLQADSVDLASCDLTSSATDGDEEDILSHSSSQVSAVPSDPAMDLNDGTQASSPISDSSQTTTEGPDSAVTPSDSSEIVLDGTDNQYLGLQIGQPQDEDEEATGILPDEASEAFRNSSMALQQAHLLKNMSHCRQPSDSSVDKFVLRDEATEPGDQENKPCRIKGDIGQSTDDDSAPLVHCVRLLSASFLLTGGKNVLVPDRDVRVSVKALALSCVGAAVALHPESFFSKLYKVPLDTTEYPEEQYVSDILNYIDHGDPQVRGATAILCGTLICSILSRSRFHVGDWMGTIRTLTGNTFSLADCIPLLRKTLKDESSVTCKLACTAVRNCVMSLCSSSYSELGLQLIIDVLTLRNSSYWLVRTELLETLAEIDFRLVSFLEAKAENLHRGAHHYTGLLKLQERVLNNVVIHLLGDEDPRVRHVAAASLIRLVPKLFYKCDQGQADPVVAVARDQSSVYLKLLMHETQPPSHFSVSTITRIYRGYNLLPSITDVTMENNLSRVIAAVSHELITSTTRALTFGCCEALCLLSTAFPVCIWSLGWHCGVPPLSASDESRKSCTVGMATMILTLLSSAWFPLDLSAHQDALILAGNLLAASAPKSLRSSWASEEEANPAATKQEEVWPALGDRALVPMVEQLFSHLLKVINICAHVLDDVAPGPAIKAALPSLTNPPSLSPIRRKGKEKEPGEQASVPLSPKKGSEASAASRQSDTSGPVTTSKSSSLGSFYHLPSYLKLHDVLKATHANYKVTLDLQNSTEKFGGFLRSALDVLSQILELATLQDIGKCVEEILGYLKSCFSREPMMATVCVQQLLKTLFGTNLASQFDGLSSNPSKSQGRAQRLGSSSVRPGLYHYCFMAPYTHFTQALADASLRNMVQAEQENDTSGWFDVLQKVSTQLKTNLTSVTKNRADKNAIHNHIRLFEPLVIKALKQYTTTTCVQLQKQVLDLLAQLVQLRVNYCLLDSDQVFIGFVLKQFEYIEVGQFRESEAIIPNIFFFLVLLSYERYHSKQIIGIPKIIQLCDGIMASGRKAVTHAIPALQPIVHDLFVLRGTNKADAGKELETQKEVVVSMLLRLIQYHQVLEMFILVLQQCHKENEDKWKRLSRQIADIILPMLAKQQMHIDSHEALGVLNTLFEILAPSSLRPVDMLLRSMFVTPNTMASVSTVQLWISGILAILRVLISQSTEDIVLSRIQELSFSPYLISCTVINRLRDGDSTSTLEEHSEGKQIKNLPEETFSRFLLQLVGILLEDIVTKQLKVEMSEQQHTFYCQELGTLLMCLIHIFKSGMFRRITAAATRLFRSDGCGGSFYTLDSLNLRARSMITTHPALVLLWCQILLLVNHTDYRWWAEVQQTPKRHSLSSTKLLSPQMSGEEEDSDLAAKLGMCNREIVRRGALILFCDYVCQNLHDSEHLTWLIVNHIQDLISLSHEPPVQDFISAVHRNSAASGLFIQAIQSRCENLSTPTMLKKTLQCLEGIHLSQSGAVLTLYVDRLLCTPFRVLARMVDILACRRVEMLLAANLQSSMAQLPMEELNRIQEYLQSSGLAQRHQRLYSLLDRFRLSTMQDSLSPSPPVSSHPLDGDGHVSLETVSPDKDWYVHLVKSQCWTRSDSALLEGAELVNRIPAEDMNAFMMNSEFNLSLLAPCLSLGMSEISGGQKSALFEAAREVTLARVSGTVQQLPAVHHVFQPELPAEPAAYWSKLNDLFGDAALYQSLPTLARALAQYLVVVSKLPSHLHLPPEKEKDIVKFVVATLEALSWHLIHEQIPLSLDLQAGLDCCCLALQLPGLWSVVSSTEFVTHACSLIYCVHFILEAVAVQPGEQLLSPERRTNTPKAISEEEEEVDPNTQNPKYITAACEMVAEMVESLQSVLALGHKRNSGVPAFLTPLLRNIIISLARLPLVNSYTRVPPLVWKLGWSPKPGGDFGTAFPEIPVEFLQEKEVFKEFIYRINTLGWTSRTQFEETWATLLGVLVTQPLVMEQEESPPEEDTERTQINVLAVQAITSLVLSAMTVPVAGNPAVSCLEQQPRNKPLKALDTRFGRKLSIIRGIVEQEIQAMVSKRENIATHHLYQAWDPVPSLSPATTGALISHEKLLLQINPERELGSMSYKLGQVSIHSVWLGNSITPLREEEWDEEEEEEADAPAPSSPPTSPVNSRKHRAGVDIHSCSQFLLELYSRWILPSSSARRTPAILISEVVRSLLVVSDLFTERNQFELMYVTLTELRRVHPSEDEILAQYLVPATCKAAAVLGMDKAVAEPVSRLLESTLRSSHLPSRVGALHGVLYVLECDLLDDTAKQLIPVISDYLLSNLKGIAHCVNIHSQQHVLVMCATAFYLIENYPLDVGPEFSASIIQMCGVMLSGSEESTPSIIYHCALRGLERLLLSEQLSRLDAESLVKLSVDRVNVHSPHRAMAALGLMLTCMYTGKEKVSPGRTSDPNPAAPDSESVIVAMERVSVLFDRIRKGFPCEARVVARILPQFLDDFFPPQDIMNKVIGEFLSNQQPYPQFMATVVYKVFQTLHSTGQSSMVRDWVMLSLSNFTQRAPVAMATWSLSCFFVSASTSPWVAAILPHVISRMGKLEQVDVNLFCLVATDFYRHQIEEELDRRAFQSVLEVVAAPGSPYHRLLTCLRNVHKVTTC
With CCSc1nc2ccccc2c(=O)n1C the inhibition was -11.7%.
With CCOc1ccc(C2Nc3ccc4ncccc4c3C3=C2C(=O)CC(C)(C)C3)cc1 (stereo unspecified) the inhibition was 3%.
For C[C@H]1CN(c2ccc(Br)cc2)C(=O)[C@@H]1CC(=O)Nc1ccc(Br)cc1, the inhibition was 2.2%.
In the case of C=Cc1ccc(CN2C(=O)N(c3ccc(F)cc3)c3ncccc3S2(=O)=O)cc1, the inhibition is reported as -1.5%.
For Cc1cc(-c2nnc(NC(=O)C3CC(=O)N(c4ccc(C)c(C)c4)C3)o2)n(C)n1 (stereo unspecified), the inhibition was 90.2% (active).
O=C1c2cccc(N3CCCCC3)c2C(=O)c2cccc(Cl)c21 was tested, and the inhibition was 98% (active).
For CCN1CCN(c2ncc3c(n2)CCN(Cc2cc(OC)c(OC)cc2OC)C3)CC1, the inhibition was 23.9%.
In the case of CCC(Sc1nc2n[nH]c(C)c2c(=N)n1-c1ccc(Br)cc1)C(=O)NCCOC (stereo unspecified), the inhibition is reported as 75% (active).
O=C(c1ccccn1)N1CCC2(C1)NCc1ccccc1NC2=NCc1ccccc1 (stereo unspecified) was tested, and the inhibition was 12.6%.
COCCCNC(=O)c1c(NC(=O)c2ccccc2Cl)sc2c1CCCC2 showed an inhibition of -17.4%.
Cc1ccc(S(=O)(=O)N2CCC(=O)N([C@H](COCc3ccccc3)Cc3ccccc3)CC2)cc1 was tested, and the inhibition was -1.2% and -4%.
COc1ccc(-c2ccc(CN3C(C(C)C)C(=O)N(Cc4cn(CC5CCCCC5)nn4)CCS3(=O)=O)cc2)cn1 (stereo unspecified) gave an inhibition of 29.4%.
Molecule CCOc1c(Br)cc(/C=C2\NC(=O)N(Cc3ccccc3F)C2=O)cc1OC has an inhibition of -4%.
Work on CN(C)c1ncccc1NC(=O)c1ccc(C#N)cc1 yielded an inhibition of 4.1%.
O=C(c1ccc(C(F)(F)F)cc1)N1CCN(c2nc(CN3CCCC3)cs2)CC1 was tested, and the inhibition was 1.28%.
Work on O=S(=O)(c1ccccc1)c1cccs1 yielded an inhibition of -6.17%.
Molecule O=C(Nc1cc(F)ccc1F)C(c1ccccc1)n1cccc1 (stereo unspecified) has an inhibition of 42.3%.
Work on COCCCNC(=O)c1cnn2c(C(F)(F)F)cc(-c3cccs3)nc12 yielded an inhibition of 10%.
In the case of COc1ccc(-c2coc3c4c(ccc3c2=O)OCN(CC(C)C)C4)cc1, the inhibition is reported as -3.5%.
With Cc1cccc2[nH]c(S(=O)(=O)Cc3ccc(F)cc3Cl)nc12 the inhibition was -2%.
Molecule Cc1nn2c(=O)/c(=C/c3ccc(-c4ccc(F)cc4)o3)sc2nc1=O has an inhibition of -2%.
For N#C/C(=C\c1ccc(O)cc1)c1nc(-c2ccc(Cl)cc2)cs1, the inhibition was 58.9% (active).
With N#Cc1sc2nc(-c3cccs3)ccc2c1N the inhibition was 5% and -18.7%.
For O=C(Nc1nnc(SCc2ccc(C(F)(F)F)cc2)s1)c1cccs1, the inhibition was -13.3%.
CCOc1cc(CNC(=O)C2CCN(c3nnc4ccccn34)CC2)ccc1OC gave an inhibition of 2.75%.
Work on COc1cc(/C=C2\SC(=N)N(c3ccccc3OC)C2=O)ccc1O yielded an inhibition of 36%.
O=C(CSc1nnc(NC(=O)c2ccc(Cl)c(Cl)c2)s1)NCc1ccco1 showed an inhibition of -5.3%.
For CCn1c(SCC(=O)Nc2ccc(Br)cc2)nnc1-c1cc(OC)cc(OC)c1, the inhibition was 4.9%.
COc1ccccc1C=C1Oc2cc(C)cc(O)c2C1=O was tested, and the inhibition was -4.4%.
In the case of O=C(NCc1cccnc1)c1cnn2c1NC(c1cccs1)CC2C(F)(F)F (stereo unspecified), the inhibition is reported as 4.91%.
In the case of Nc1cc(C2CCN(C(=O)Nc3cc(Cl)cc(Cl)c3)CC2)no1, the inhibition is reported as 1.32%.
Molecule Cc1cc(C)c(C(=O)Nc2nc3ccc(S(C)(=O)=O)cc3s2)c(C)c1 has an inhibition of -1.4%.
Molecule COc1ccc(C(=O)N2CCOC(COc3ccc(C)cc3)C2)cc1 (stereo unspecified) has an inhibition of 4.7%.
With CN(C)c1ccc(/C=C/CN2CCN(c3ccccc3F)CC2)cc1 the inhibition was 72.5% (active).
Molecule O=C(c1cccc(OCC2CCCN(C(=O)c3ccccc3F)C2)c1)N1CCCCC1 (stereo unspecified) has an inhibition of -4.06%.
CC1(C)CC(=O)C2=C(C1)Nc1ccccc1NC2c1ccc(Br)cc1 (stereo unspecified) was tested, and the inhibition was 3.9%.
O=C(NCc1ccccc1Cl)c1cnn2c3c(cnc12)CCCCCC3 gave an inhibition of -7%.
C=C(C)c1nc2ccc(Br)cc2c(=O)o1 showed an inhibition of -3%.
Work on Cc1cccc(C(=O)NCCC2CCN(C(=O)Nc3cccc(Cl)c3)CC2)c1 yielded an inhibition of -18.9%.
Clc1ccccc1C1CC(c2ccccc2)n2ncnc2N1 (stereo unspecified) gave an inhibition of 3.6%.
CCNC(=O)N(C)CC(=O)N1N=C(c2ccc(C)c(C)c2)CC1c1ccc(C)cc1 (stereo unspecified) was tested, and the inhibition was 73.4% (active).
In the case of O=C(NCc1ccc(F)cc1)c1cccc(N2CCNC(c3ccccc3)C2)n1 (stereo unspecified), the inhibition is reported as 44.2%.
Molecule CN(C)C(=O)C1CCN(c2nc3ccc(-c4cccc(F)c4)nc3s2)CC1 has an inhibition of 0.2%.
Molecule CC(C)Oc1ccccc1OCCNCc1ccco1 has an inhibition of -1.4%.
With CC1(C)c2ccccc2N(CCO)C12C=Cc1cc([N+](=O)[O-])ccc1O2 (stereo unspecified) the inhibition was 62% (active).
In the case of COc1ccc(C2=N/C(=C\c3ccc(Cl)cc3)C(=O)O2)cc1OC, the inhibition is reported as -4%.
For COc1ccccc1N1CCN(C(=O)CSCc2ccccc2C)CC1, the inhibition was 66.4% (active).
Work on COc1cc(C(=O)Nc2cccc3nsnc23)cc(OC)c1OC yielded an inhibition of -8.5%.
In the case of Cc1ccccc1-n1ccn(CC(=O)NCc2ccco2)c(=O)c1=O, the inhibition is reported as 1%.
In the case of CCn1c(=O)c2c(n3c(SCC(N)=O)nnc13)-c1ccccc1CC21CCCCC1, the inhibition is reported as 54% (active).
CCCNc1cc(N2CCCC(CCC(=O)N3CCN(CCC)CC3)C2)ncn1 (stereo unspecified) gave an inhibition of 5.87%.
CSC1=N/C(=C\c2ccc3c(c2)OCO3)C(=O)S1 gave an inhibition of -2%.
Cc1c(Cl)cccc1NC(=O)c1ccc(F)c(S(=O)(=O)N2CCCC2)c1 gave an inhibition of 3%.
With CCOC(CNC(=O)c1ccc2c(c1)nc(C)n2-c1cc(Cl)ccc1OC)OCC the inhibition was 52% (active).
Molecule COc1ccc(OCCCC(=O)Nc2ccccc2)cc1 has an inhibition of -9.6%.
For Oc1ccc(Nc2nc(-c3ccc(Cl)cc3Cl)nc3ccccc23)cc1, the inhibition was 37.4%.
O=C(Nc1nc2ccccc2s1)c1ccc2c(c1)OCO2 was tested, and the inhibition was 17.1%.
With O=C(Nc1ccc(NC(=O)c2ccc([N+](=O)[O-])cc2Cl)cc1)c1ccco1 the inhibition was -2.2%.
Work on CC1=C(C#N)c2nc(N)c(C#N)c(C)c2/C1=C/c1ccccc1[N+](=O)[O-] yielded an inhibition of 16%.
With CCCCN1C[C@H](c2ccc(Br)cc2)[C@@H](CC(=O)Nc2ccc(Br)cc2)C1=O the inhibition was 96.5% (active).
Clc1ccc(-c2csc(Nc3ncccn3)n2)cc1 gave an inhibition of -1%.
